# Experimental data reported in publication PMC11062922 (Nature Chemical Biology, 2023).
# Where two headings read alike, the source gives them in different places.
# Tests used:
# AURKA = conditions: read-out: apparent Kd, n = 1
# CHEK1 = conditions: read-out: apparent Kd, n = 1
substance,measurement,setting,value
Lestaurtinib,potency estimated from few doses,"AURKA; compound concentrations:100 nM and 1000 nM (sheet 'Lestaurtinib' of Supplementary Table 1),run:Lestaurtinib_02802_R1,Plate:MR029",16.2 nM
same,potency estimated from few doses,"AURKA; compound concentrations:100 nM and 1000 nM (sheet 'Lestaurtinib' of Supplementary Table 1),run:Lestaurtinib_02802_R2,Plate:MR029",15.9 nM
same,potency estimated from few doses,"AURKA; compound concentrations:100 nM and 1000 nM (sheet 'Lestaurtinib' of Supplementary Table 1),run:Lestaurtinib_02802_R3,Plate:MR029",14.1 nM
same,potency estimated from few doses,"AURKA; compound concentrations:100 nM and 1000 nM (sheet 'Lestaurtinib' of Supplementary Table 1),run:Lestaurtinib_02896_R1,Plate:MR030",15.4 nM
same,potency estimated from few doses,"AURKA; compound concentrations:100 nM and 1000 nM (sheet 'Lestaurtinib' of Supplementary Table 1),run:Lestaurtinib_02896_R2,Plate:MR030",16.3 nM
same,potency estimated from few doses,"AURKA; compound concentrations:100 nM and 1000 nM (sheet 'Lestaurtinib' of Supplementary Table 1),run:Lestaurtinib_02896_R3,Plate:MR030",16.2 nM
same,potency estimated from few doses,"AURKA; compound concentrations:100 nM and 1000 nM (sheet 'Lestaurtinib' of Supplementary Table 1),run:Lestaurtinib_03172_R1,Plate:MR031",17 nM
same,potency estimated from few doses,"AURKA; compound concentrations:100 nM and 1000 nM (sheet 'Lestaurtinib' of Supplementary Table 1),run:Lestaurtinib_03252_R1,Plate:MR032",16.3 nM
same,potency estimated from few doses,"AURKA; compound concentrations:100 nM and 1000 nM (sheet 'Lestaurtinib' of Supplementary Table 1),run:Lestaurtinib_03260_R1,Plate:MR033",27.5 nM
same,potency estimated from few doses,"AURKA; compound concentrations:100 nM and 1000 nM (sheet 'Lestaurtinib' of Supplementary Table 1),run:Lestaurtinib_03260_R3,Plate:MR033",22.2 nM
same,potency estimated from few doses,"CHEK1; compound concentrations:100 nM and 1000 nM (sheet 'Lestaurtinib' of Supplementary Table 1),run:Lestaurtinib_02339_R1,Plate:MR001",99.6 nM
same,potency estimated from few doses,"CHEK1; compound concentrations:100 nM and 1000 nM (sheet 'Lestaurtinib' of Supplementary Table 1),run:Lestaurtinib_02339_R2,Plate:MR001",72.8 nM
same,potency estimated from few doses,"CHEK1; compound concentrations:100 nM and 1000 nM (sheet 'Lestaurtinib' of Supplementary Table 1),run:Lestaurtinib_02339_R3,Plate:MR001",71.3 nM
same,potency estimated from few doses,"CHEK1; compound concentrations:100 nM and 1000 nM (sheet 'Lestaurtinib' of Supplementary Table 1),run:Lestaurtinib_02364_R1,Plate:MR002",67.1 nM
same,potency estimated from few doses,"CHEK1; compound concentrations:100 nM and 1000 nM (sheet 'Lestaurtinib' of Supplementary Table 1),run:Lestaurtinib_02364_R3,Plate:MR002",86.4 nM
same,potency estimated from few doses,"CHEK1; compound concentrations:100 nM and 1000 nM (sheet 'Lestaurtinib' of Supplementary Table 1),run:Lestaurtinib_02367_R2,Plate:MR003",78 nM
same,potency estimated from few doses,"CHEK1; compound concentrations:100 nM and 1000 nM (sheet 'Lestaurtinib' of Supplementary Table 1),run:Lestaurtinib_02381_R1,Plate:MR004",78.7 nM
same,potency estimated from few doses,"CHEK1; compound concentrations:100 nM and 1000 nM (sheet 'Lestaurtinib' of Supplementary Table 1),run:Lestaurtinib_02381_R3,Plate:MR004",61.8 nM
same,potency estimated from few doses,"CHEK1; compound concentrations:100 nM and 1000 nM (sheet 'Lestaurtinib' of Supplementary Table 1),run:Lestaurtinib_02407_R1,Plate:MR005",73.9 nM
same,potency estimated from few doses,"CHEK1; compound concentrations:100 nM and 1000 nM (sheet 'Lestaurtinib' of Supplementary Table 1),run:Lestaurtinib_02407_R2,Plate:MR005",71 nM
same,potency estimated from few doses,"CHEK1; compound concentrations:100 nM and 1000 nM (sheet 'Lestaurtinib' of Supplementary Table 1),run:Lestaurtinib_02422_R1,Plate:MR006",70.8 nM
same,potency estimated from few doses,"CHEK1; compound concentrations:100 nM and 1000 nM (sheet 'Lestaurtinib' of Supplementary Table 1),run:Lestaurtinib_02422_R2,Plate:MR006",31 nM
same,potency estimated from few doses,"CHEK1; compound concentrations:100 nM and 1000 nM (sheet 'Lestaurtinib' of Supplementary Table 1),run:Lestaurtinib_02422_R3,Plate:MR006",76.2 nM
same,potency estimated from few doses,"CHEK1; compound concentrations:100 nM and 1000 nM (sheet 'Lestaurtinib' of Supplementary Table 1),run:Lestaurtinib_02437_R2,Plate:MR007",67.9 nM
same,potency estimated from few doses,"CHEK1; compound concentrations:100 nM and 1000 nM (sheet 'Lestaurtinib' of Supplementary Table 1),run:Lestaurtinib_02437_R3,Plate:MR007",17.2 nM
same,potency estimated from few doses,"CHEK1; compound concentrations:100 nM and 1000 nM (sheet 'Lestaurtinib' of Supplementary Table 1),run:Lestaurtinib_02438_R2,Plate:MR008",88.5 nM
same,potency estimated from few doses,"CHEK1; compound concentrations:100 nM and 1000 nM (sheet 'Lestaurtinib' of Supplementary Table 1),run:Lestaurtinib_02438_R3,Plate:MR008",99.8 nM
same,potency estimated from few doses,"CHEK1; compound concentrations:100 nM and 1000 nM (sheet 'Lestaurtinib' of Supplementary Table 1),run:Lestaurtinib_02443_R2,Plate:MR009",94.3 nM
same,potency estimated from few doses,"CHEK1; compound concentrations:100 nM and 1000 nM (sheet 'Lestaurtinib' of Supplementary Table 1),run:Lestaurtinib_02473_R1,Plate:MR010",72.2 nM
same,potency estimated from few doses,"CHEK1; compound concentrations:100 nM and 1000 nM (sheet 'Lestaurtinib' of Supplementary Table 1),run:Lestaurtinib_02473_R2,Plate:MR010",70.2 nM
same,potency estimated from few doses,"CHEK1; compound concentrations:100 nM and 1000 nM (sheet 'Lestaurtinib' of Supplementary Table 1),run:Lestaurtinib_02482_R1,Plate:MR011",78 nM
same,potency estimated from few doses,"CHEK1; compound concentrations:100 nM and 1000 nM (sheet 'Lestaurtinib' of Supplementary Table 1),run:Lestaurtinib_02482_R3,Plate:MR011",92.6 nM
same,potency estimated from few doses,"CHEK1; compound concentrations:100 nM and 1000 nM (sheet 'Lestaurtinib' of Supplementary Table 1),run:Lestaurtinib_02487_R1,Plate:MR012",69.6 nM
same,potency estimated from few doses,"CHEK1; compound concentrations:100 nM and 1000 nM (sheet 'Lestaurtinib' of Supplementary Table 1),run:Lestaurtinib_02487_R2,Plate:MR012",86.9 nM
same,potency estimated from few doses,"CHEK1; compound concentrations:100 nM and 1000 nM (sheet 'Lestaurtinib' of Supplementary Table 1),run:Lestaurtinib_02487_R3,Plate:MR012",87.7 nM
same,potency estimated from few doses,"CHEK1; compound concentrations:100 nM and 1000 nM (sheet 'Lestaurtinib' of Supplementary Table 1),run:Lestaurtinib_02496_R1,Plate:MR013",92.6 nM
same,potency estimated from few doses,"CHEK1; compound concentrations:100 nM and 1000 nM (sheet 'Lestaurtinib' of Supplementary Table 1),run:Lestaurtinib_02496_R2,Plate:MR013",79.6 nM
same,potency estimated from few doses,"CHEK1; compound concentrations:100 nM and 1000 nM (sheet 'Lestaurtinib' of Supplementary Table 1),run:Lestaurtinib_02566_R1,Plate:MR014",88.2 nM
same,potency estimated from few doses,"CHEK1; compound concentrations:100 nM and 1000 nM (sheet 'Lestaurtinib' of Supplementary Table 1),run:Lestaurtinib_02566_R2,Plate:MR014",75.6 nM
same,potency estimated from few doses,"CHEK1; compound concentrations:100 nM and 1000 nM (sheet 'Lestaurtinib' of Supplementary Table 1),run:Lestaurtinib_02566_R3,Plate:MR014",66.8 nM
same,potency estimated from few doses,"CHEK1; compound concentrations:100 nM and 1000 nM (sheet 'Lestaurtinib' of Supplementary Table 1),run:Lestaurtinib_02572_R1,Plate:MR015",89.7 nM
same,potency estimated from few doses,"CHEK1; compound concentrations:100 nM and 1000 nM (sheet 'Lestaurtinib' of Supplementary Table 1),run:Lestaurtinib_02584_R1,Plate:MR017",76.9 nM
same,potency estimated from few doses,"CHEK1; compound concentrations:100 nM and 1000 nM (sheet 'Lestaurtinib' of Supplementary Table 1),run:Lestaurtinib_02584_R3,Plate:MR017",87.5 nM
